This is a sample that favours compounds with a hit; in the whole collection about 10% have one here.
HP1b binding inh: inhibitors of HP1-beta chromodomain binding to methylated histone tails; Potency, µM (titrated, usually from 114 µM), usual class: inhibitors; 390,000 compounds, 0.56% hits; AlphaScreen HP1-beta / biotin-H3K9me3 peptide binding; P83916; note: nearly all actives have a fitted effect of over 70% in size
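Compound inhibition of the preformed complex between 50 nM HP1-beta and 50 nM biotinylated H3K9me3 peptide was read by AlphaScreen. Buffer was PBS pH 7.4 with 0.01% Tween-20. Incubations ran 30 min at room temperature, with 10 ug/mL donor/acceptor beads.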
JMJD2A Tudor: inhibitors of human JMJD2A Tudor domain | O75164 | AID 504339 | 390,000 compounds, 4.4% hits | Potency, µM (titrated, usually from 114 µM), most hits filed as inhibitors | AlphaScreen JMJD2A-Tudor / H3K4me3 peptide binding; note: nearly all actives have a fitted effect of over 50% in size
Target sequence (O75164 whole entry, looked up, the tested form may be a part): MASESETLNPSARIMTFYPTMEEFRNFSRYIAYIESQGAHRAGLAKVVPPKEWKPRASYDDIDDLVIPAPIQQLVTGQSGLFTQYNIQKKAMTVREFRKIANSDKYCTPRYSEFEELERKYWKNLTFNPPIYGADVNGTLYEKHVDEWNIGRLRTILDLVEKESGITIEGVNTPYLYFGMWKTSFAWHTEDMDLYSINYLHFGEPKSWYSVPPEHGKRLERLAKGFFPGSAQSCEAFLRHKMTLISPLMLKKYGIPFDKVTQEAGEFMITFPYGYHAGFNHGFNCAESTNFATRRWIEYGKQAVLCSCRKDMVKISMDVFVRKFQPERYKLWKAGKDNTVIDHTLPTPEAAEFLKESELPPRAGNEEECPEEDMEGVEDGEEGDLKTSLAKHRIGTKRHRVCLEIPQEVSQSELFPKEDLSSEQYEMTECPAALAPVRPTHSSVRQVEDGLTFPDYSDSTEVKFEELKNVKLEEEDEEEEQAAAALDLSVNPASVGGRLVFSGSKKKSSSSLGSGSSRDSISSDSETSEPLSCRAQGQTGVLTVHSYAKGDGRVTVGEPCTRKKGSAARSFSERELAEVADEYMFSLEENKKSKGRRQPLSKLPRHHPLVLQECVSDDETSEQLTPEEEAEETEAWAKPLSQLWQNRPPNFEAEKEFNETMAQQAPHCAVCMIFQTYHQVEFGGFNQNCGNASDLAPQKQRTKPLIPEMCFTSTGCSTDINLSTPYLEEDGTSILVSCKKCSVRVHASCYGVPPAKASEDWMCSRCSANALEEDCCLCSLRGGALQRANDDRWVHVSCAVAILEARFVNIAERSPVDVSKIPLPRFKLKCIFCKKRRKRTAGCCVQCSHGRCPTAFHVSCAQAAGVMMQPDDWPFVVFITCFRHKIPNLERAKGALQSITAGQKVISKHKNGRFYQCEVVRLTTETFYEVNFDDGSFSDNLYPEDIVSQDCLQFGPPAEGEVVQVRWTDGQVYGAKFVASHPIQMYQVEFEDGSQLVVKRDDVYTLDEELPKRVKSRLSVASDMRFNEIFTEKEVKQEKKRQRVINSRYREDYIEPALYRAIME
G9a block: inhibitors of human histone lysine methyltransferase G9a | G9a H3K9 monomethylation, AlphaScreen, 2 h | Potency, µM (top dose mostly 102 µM), hits mostly inhibitors | 350,000 compounds, 8.8% hits | AID 504332; note: nearly all actives have a fitted effect of over 75% in size
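Step 1: enzyme (final 20 nM) with compound, 15 min RT. Step 2: substrate peptide 500 nM and SAM 20 uM, 2 h RT. Step 3: anti-H3K9me1 antibody and AlphaScreen beads, 10 min, then plate read.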
GLS inhibitor: blocks human kidney-isoform glutaminase activity; AID 624170; Potency, µM (top dose mostly 45.5 µM), hits mostly inhibitors; 410,000 compounds, 0.21% hits; GLS enzymatic activity, qHTS titration; O94925
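Coupled fluorescence readout: glutamate oxidase/HRP/Amplex Red detect glutamate formed by hKGA from L-glutamine (1 mM solution added). Buffer 45 mM KH2PO4 pH 8.2, 0.02% Tween-20; reads at t0 and 30 min RT.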
BAZ2B inh: inhibitors of human BAZ2B bromodomain; 360,000 compounds, 4.4% hits; Potency, µM (doses to about 114 µM), actives largely listed as inhibitors; AlphaScreen BAZ2B-H3K14Ac peptide displacement; Q9UIF8; note: nearly all actives have a fitted effect of over 60% in size
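Protein-peptide AlphaScreen: BAZ2B 50 nM, b-H3K14Ac 50 nM, 1x PBS pH 7.4 + 0.01% Tween-20. Preincubation 30 min RT; cpd 30 min RT (top 110 uM); beads 20 min RT, light-protected.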
Each line names hits and unclear results; the compound was inactive in the other large screens. Calls come from the whole dose curve; as a rule, active = well fitted curve in the direction sought with a large enough effect; inconclusive = small, poorly fitted or top-dose-only effect, or another doubt; inactive = no such curve, though single readings can be large; an effect the other way counts as inactive or inconclusive.

CC(C)CCN(C(=O)c1ccc(N2CCCC2=O)cc1)c1c(N)n(Cc2ccccc2)c(=O)[nH]c1=O	none
O=C(CSc1ccc2nnc(-c3cccnc3)n2n1)N1CCOCC1	G9a block inconclusive
CCN(CC)c1ccc(S(=O)(=O)N2CCOCC2)cc1NC(=O)CNCc1cccc(Cl)c1	HP1b binding inh inconclusive, JMJD2A Tudor 50µM (no result: G9a block, BAZ2B inh)
O=C(O)C1C2CCC(O2)C1C(=O)NCc1ccccc1Br (stereo not given)	none
CCOc1cc(/C=N/N=C2/NC(=O)C(CC(=O)O)S2)ccc1OCc1ccc(Cl)cc1 (stereo not given)	JMJD2A Tudor 50µM, BAZ2B inh 56µM
Cc1cccc(NC(=O)CCC(=O)OCC(=O)c2ccc(Oc3ccc([N+](=O)[O-])cc3)cc2)c1	G9a block 8.9µM
CCOC(=O)c1cccc(NS(=O)(=O)c2ccc3[nH]c4c(c3c2)CCCC4)c1	HP1b binding inh inconclusive, JMJD2A Tudor 28µM, G9a block 14µM, BAZ2B inh 40µM
CCSc1nc(-c2ccccc2)c2cc(Cl)ccc2n1	none
COc1ccccc1C1=Nn2c(COc3ccccc3)nnc2SC1	G9a block 3.16µM, BAZ2B inh inconclusive (no result: HP1b binding inh, JMJD2A Tudor, GLS inhibitor)
O=C1CC(c2ccco2)CC2=C1C(c1ccncc1)n1nc(C(F)(F)F)nc1N2 (stereo not given)	none (no result: G9a block, GLS inhibitor, BAZ2B inh)
Oc1ccc(/C=N/n2c(-c3ccccc3)n[nH]c2=S)cc1Br	JMJD2A Tudor 8.9µM, G9a block 0.89µM
O=C1CCc2cc(S(=O)(=O)NC3CCCCC3)cc3c2N1CC3	G9a block 50.1µM
COc1cc(OC)c(OC)cc1CNCc1ccco1	HP1b binding inh inconclusive, JMJD2A Tudor 2.8µM, G9a block 28µM, BAZ2B inh inconclusive
CN1CCN(CCOc2cccc(Cl)c2)CC1	JMJD2A Tudor inconclusive, G9a block inconclusive, BAZ2B inh inconclusive
CC(=O)Nc1cccc(C(=O)Nc2cccc3ncccc23)c1	G9a block 44.7µM
Cc1cc(O)ccc1Nc1nc2ccccc2nc1Nc1ccc(O)cc1C	JMJD2A Tudor 89.1µM, G9a block 4.47µM, BAZ2B inh 50.1µM
Fc1ccc(CNc2ncccn2)cc1	none
Cc1cc(C)c(NC(=O)/C=C\C(=O)O)c([N+](=O)[O-])c1	JMJD2A Tudor inconclusive, G9a block 3.5µM
CCCN(CCO)C1CCN(CCc2ccccc2)CC1	G9a block 50µM
O=C(O)c1cc([N+](=O)[O-])ccc1-c1ccc([N+](=O)[O-])cc1C(=O)O	none (no result: HP1b binding inh, JMJD2A Tudor, G9a block, BAZ2B inh)
CCN1/C(=C/c2ccc3cc(C)ccc3[n+]2CC)Sc2cc(C)c(C)cc21	HP1b binding inh inconclusive, JMJD2A Tudor inconclusive, G9a block 14µM, BAZ2B inh 45µM
N=c1oc2cc(O)ccc2cc1C(=O)Nc1ccccn1	G9a block inconclusive (no result: HP1b binding inh, JMJD2A Tudor, GLS inhibitor)
O=C(N/N=C/C=C/c1ccc2c(c1)OCO2)C(O)c1ccccc1 (stereo not given)	none
O=C(NC1CC(=O)N(c2ccccc2)C1)C(=O)c1c[nH]c2ccccc12 (stereo not given)	none
O=C(CSc1ccccc1C(=O)O)NC1CCCCCCC1	none
c1ccc(OCc2nnc3sc(C4COc5ccccc5O4)nn23)cc1 (stereo not given)	HP1b binding inh 16µM, JMJD2A Tudor 50µM, G9a block 7.9µM, BAZ2B inh 50µM
COc1ccc(C(c2nnnn2C2CCCC2)N2CCN(C3CCCC3)CC2)cc1OC (stereo not given)	JMJD2A Tudor 56µM, G9a block inconclusive
Cc1ccc(-c2cc(C(=O)N3CCN(c4ccccc4)CC3)c3ccccc3n2)cc1C	JMJD2A Tudor inconclusive, G9a block inconclusive
COC(=O)c1cc(NC(=O)c2cccnc2)cc(C(=O)OC)c1	none
CC(=O)[C@]1(O)Cc2c(O)c3c(c(O)c2[C@@H](O[C@H]2C[C@H](N)[C@H](O)[C@H](C)O2)C1)C(=O)c1c(O)cccc1C3=O	G9a block 14µM (no result: HP1b binding inh, JMJD2A Tudor, BAZ2B inh)
NC(=O)c1ccc(Br)c(S(=O)(=O)N2CCCCC2)c1	none
COc1ccc(-c2cn3c(C)c(C(=O)N4CCCc5ccccc54)sc3n2)cc1	JMJD2A Tudor inconclusive (no result: G9a block, BAZ2B inh)
O=C(CSc1n[nH]c(-c2ccccn2)n1)Nc1ccc(Cl)cc1	JMJD2A Tudor 10µM, BAZ2B inh 5.01µM
C#CCOC(=O)c1ccccc1C(=O)n1nnc2ccccc21	none
CC(=O)Nc1ccc(NC(=O)CSc2nc(N)c(NC(=O)c3ccco3)c(=O)[nH]2)cc1	BAZ2B inh 50µM
CC(=O)c1c(C)[nH]c(C(=O)COC(=O)CNS(=O)(=O)c2ccccc2)c1C	none
